# Assay results published in PubChem BioAssay (EPA / NIEHS).
# Results filed as inconclusive are left out. A structure can be active in one record and inactive in another. Activity calls are given as the source filed them. Rule for the calls, unless noted: active = hit-call score of the fitted dose curve at least 0.9, where 1 is the maximum; inconclusive = response in the unintended direction; inactive = score below 0.9.
# Tests used:
# [1] = target: Cellular tumor antigen p53 (Homo sapiens) (UniProt P04637); experiment: TOX21_p53_BLA_p3_ratio: Tox21 HCT-116 p53 Agonism Beta-lactamase Assay, Ratio, Phase 3 (AID 2283596)
# Sequence of Cellular tumor antigen p53 (Homo sapiens) (P04637 whole entry, looked up): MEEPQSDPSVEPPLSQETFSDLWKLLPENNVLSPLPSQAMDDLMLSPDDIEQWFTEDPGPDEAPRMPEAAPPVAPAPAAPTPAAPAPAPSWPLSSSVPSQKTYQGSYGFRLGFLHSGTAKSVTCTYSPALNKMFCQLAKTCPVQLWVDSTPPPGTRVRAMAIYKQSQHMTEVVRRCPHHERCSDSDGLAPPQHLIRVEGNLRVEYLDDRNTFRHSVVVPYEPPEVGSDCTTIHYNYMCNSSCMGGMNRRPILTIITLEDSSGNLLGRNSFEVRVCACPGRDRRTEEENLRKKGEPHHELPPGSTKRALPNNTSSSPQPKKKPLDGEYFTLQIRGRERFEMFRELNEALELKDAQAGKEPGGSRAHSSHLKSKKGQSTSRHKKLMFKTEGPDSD
# Outline: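 Cells were seeded at 4000/well, rested 5 h at 37C, then dosed with DMSO compound solutions (217-fold dilution) for 16 h. CCF4-AM substrate was loaded for 2 h at room temperature, and the 460/530 nm emission ratio was fitted for gain of signal versus DMSO.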
# [2] = TOX21_p53_BLA_p4_viability: Viability Assessment in the Tox21 HCT-116 p53 Agonism Beta-lactamase Assay, Phase 4 (AID 2283597);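 note: hits lower the luminescence signal meaning cytotoxicity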
# Outline: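 Readout: ATP luminescence (CellTiter-Glo), measured 30 min after reagent addition at RT. The reagent followed a 2 h CCF4-AM incubation, and the cells had been exposed to compound for 16 h at 37C.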
# [3] = target: Cellular tumor antigen p53 (Homo sapiens) (UniProt P04637); experiment: TOX21_p53_BLA_p5_ratio: Tox21 HCT-116 p53 Agonism Beta-lactamase Assay, Ratio, Phase 5 (AID 2283599)
# Outline: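 HCT-116 p53-bla cells (4000/well) plated 5 h, dosed with compound (217-fold DMSO dilution) for 16 h at 37 C; CCF4-AM substrate 2 h at room temperature. Activity is the 460/530 nm emission ratio (405 nm excitation), fitted in gain-of-signal direction versus DMSO.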
# [4] = target: Cellular tumor antigen p53 (Homo sapiens) (UniProt P04637); experiment: TOX21_p53_BLA_p4_ratio: Tox21 HCT-116 p53 Agonism Beta-lactamase Assay, Ratio, Phase 4 (AID 2283601)
# Outline: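 HCT-116 p53 beta-lactamase reporter cells (4000/well) preincubated 5 h, then compound (217-fold dilution of DMSO stock) for 16 h at 37C. CCF4-AM substrate added 2 h at room temperature; 460/530 nm emission ratio fitted upward versus DMSO.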
# [5] = Tanguay_ZF_120hpf_MORT_legacy: (Legacy) Oregon State University Tanguay Lab 120 Hour Post-fertilization zebrafish Assay for Mortality (AID 2283633)
# Outline: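 5D WT zebrafish, chorion removed 4 hpf; 1 embryo/well from 6 hpf; static exposure to 120 hpf, 28C, dark, sealed. Final DMSO 0.64%. Readout: binary mortality, brightfield, 24 + 120 hpf; DMSO as negative control.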
# [6] = Tanguay_ZF_120hpf_AXIS_legacy: (Legacy) Oregon State University Tanguay Lab 120 Hour Post-fertilization zebrafish Assay for Body Axis Malformation (AID 2283635);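 for AC50: potency for an increased fraction of larvae scored with body axis malformation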
# Outline: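 Chorion is removed with pronase at 4 hpf, then single 6 hpf embryos are dosed (final DMSO 0.64%) and held statically at 28C in sealed, foil-covered plates. At 120 hpf body axis malformation is recorded as present or absent.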
# [7] = Tanguay_ZF_120hpf_EYE_legacy: (Legacy) Oregon State University Tanguay Lab 120 Hour Post-fertilization zebrafish Assay for Eye Malformation (AID 2283636)
# Outline: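 5D wild-type embryos, pronase-dechorionated at 4 hpf; static exposure 6–120 hpf, 28C, dark; DMSO 0.64% final; 5uM trimethyltin chloride positive control. Binary eye-defect scoring at 120 hpf; dead embryos not scored.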
# [8] = Tanguay_ZF_120hpf_SNOU_legacy: (Legacy) Oregon State University Tanguay Lab 120 Hour Post-fertilization zebrafish Assay for Snout Malformation (AID 2283637)
# Outline: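 Binary brightfield scoring of snout malformation at 120 hpf. Dechorionated 5D wild-type embryos, one per well, static exposure from 6 hpf at 28C, sealed and dark; final DMSO 0.64% (vol/vol), DMSO as baseline; 5uM trimethyltin chloride positive control.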
# [9] = Tanguay_ZF_120hpf_JAW_legacy: (Legacy) Oregon State University Tanguay Lab 120 Hour Post-fertilization zebrafish Assay for Jaw Malformation (AID 2283638)
# Outline: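 Steps: dechorionate 4 hpf embryos (pronase); plate 1/well at 6 hpf; add test chemical, 0.64% DMSO final; seal, cover, hold at 28C statically to 120 hpf; score jaw defect presence/absence microscopically. Dead embryos not scored.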
# [10] = Tanguay_ZF_120hpf_OTIC_legacy: (Legacy) Oregon State University Tanguay Lab 120 Hour Post-fertilization zebrafish Assay for Otic Vesicle Malformation (AID 2283639)
# Outline: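 Binary scoring of otic vesicle defects at 120 hpf in zebrafish (Tropical 5D) held under static exposure at 28C, sealed and shaded, with final DMSO 0.64%. Embryos dying by 24 or 120 hpf excluded; fitted positively against DMSO.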
# [11] = Tanguay_ZF_120hpf_PFIN_legacy: (Legacy) Oregon State University Tanguay Lab 120 Hour Post-fertilization zebrafish Assay for Pectoral Fin Malformation (AID 2283648);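 note: each larva judged yes or no for fin defect by brightfield with dead larvae skipped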
# Outline: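 Binary pectoral fin malformation call at 120 hpf by brightfield microscopy; 5D wild-type zebrafish, chorion removed at 4 hpf, one embryo per well from 6 hpf, static exposure at 28C; DMSO (0.64% final) as baseline.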
# [12] = Tanguay_ZF_120hpf_CFIN_legacy: (Legacy) Oregon State University Tanguay Lab 120 Hour Post-fertilization zebrafish Assay for Caudal Fin Malformation (AID 2283649)
# Outline: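 Binary presence or absence of caudal fin malformation at 120 hpf, read by brightfield microscopy, with DMSO as baseline. Larvae came from 5D wild-type embryos exposed statically from 6 hpf at 28C after pronase dechorionation.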
# [13] = Tanguay_ZF_120hpf_PIG_legacy: (Legacy) Oregon State University Tanguay Lab 120 Hour Post-fertilization zebrafish Assay for Pigmentation Malformation (AID 2283650);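 note: dechorionated Tropical 5D zebrafish embryos exposed singly from 6 to 120 hpf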
# Outline: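 Brightfield scoring of pigmentation malformation at 120 hpf, recorded as binary present/absent per larva. Exposure: dechorionated 5D wild-type embryos, one per well, static from 6 hpf at 28C, final DMSO 0.64% (vol/vol). Dead embryos not scored.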
# [14] = Tanguay_ZF_120hpf_PE_legacy: (Legacy) Oregon State University Tanguay Lab 120 Hour Post-fertilization zebrafish Assay for Pericardial Edema (AID 2283640)
# Outline: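 Embryos from wild-type 5D adults were staged, then dosed in 0.64% DMSO. They were kept sealed in the dark at 28C until 120 hpf. Pericardial edema was then recorded as present or absent.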
# [15] = Tanguay_ZF_120hpf_SOMI_legacy: (Legacy) Oregon State University Tanguay Lab 120 Hour Post-fertilization zebrafish Assay for Somite Malformation (AID 2283647)
# Outline: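 Read-out: presence or absence of somite malformation in 120 hpf larvae, gain-of-signal relative to DMSO baseline. Embryos lacked chorion (pronase, 4 hpf) and were exposed statically from 6 hpf at 28C; dead larvae not scored.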
# [16] = Tanguay_ZF_120hpf_CIRC_legacy: (Legacy) Oregon State University Tanguay Lab 120 Hour Post-fertilization zebrafish Assay for Circulatory Malformation (AID 2283651)
# Outline: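 Binary circulatory malformation call at 120 hpf by brightfield imaging of zebrafish larvae; chorion removed at 4 hpf, static exposure from 6 hpf in sealed dark plates at 28C, final DMSO 0.64%; non-mortality endpoints skipped if embryo died.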
# [17] = Tanguay_ZF_120hpf_YSE_legacy: (Legacy) Oregon State University Tanguay Lab 120 Hour Post-fertilization zebrafish Assay for Yolk Sac Edema (AID 2283634)
# Outline: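 Dechorionate (pronase, 4 hpf) → place one 6 hpf embryo per well → static compound exposure, sealed and foil-covered, 28C, to 120 hpf → record yolk sac edema as present or absent. Final DMSO 0.64%.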
# [18] = TOX21_p53_BLA_p3_viability: Viability Assessment in the Tox21 HCT-116 p53 Agonism Beta-lactamase Assay, Phase 3 (AID 2283593);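 note: cells exposed to compound for 16 h before reading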
# Outline: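 HCT116 cells, 4000/well, dosed 5 h after plating by pin transfer (217-fold dilution from DMSO stock) and incubated 16 h at 37C, 5% CO2. Viability read as ATP luminescence with CellTiter-Glo after 30 min at room temperature.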
# [19] = TOX21_p53_BLA_p5_viability: Viability Assessment in the Tox21 HCT-116 p53 Agonism Beta-lactamase Assay, Phase 5 (AID 2283600)
# Outline: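 Workflow: seed 4000 cells per well, wait 5 h, add compounds (DMSO, 217-fold dilution), incubate 16 h, load CCF4-AM 2 h, add CellTiter-Glo, read luminescence after 30 min.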
# [20] = read-out: kallikrein-3 (KLK3), KLK3 (gene 354); experiment: LTEA_HepaRG_KLK3: Life Technologies and Expression Analysis (LTEA) Assay for kallikrein-3 (KLK3) using HepaRG (AID 2283652; active = hit-call score of the fitted dose curve at least 0.9, where 1 is the maximum; inactive = score below 0.9); conditions: mRNA level, 48 h; actives raise or lower the signal
# Outline: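 KLK3 transcript levels were measured by TaqMan qRT-PCR with normalisation to three housekeeping genes. HepaRG cultures received chemicals for 48 h at up to 100 uM (half-log, 8 points, 0.5% DMSO vehicle), fitted in both directions against DMSO.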
compound,measurement,setting,value
CCc1ccc(C(=O)NN(C(=O)c2cc(C)cc(C)c2)C(C)(C)C)cc1,outcome,[1],inactive
same,outcome,[2],inactive
same,outcome,[3],inactive
same,outcome,[4],inactive
same,outcome,[5],inactive
same,outcome,[6],inactive
same,outcome,[7],inactive
same,outcome,[8],inactive
same,outcome,[9],inactive
same,outcome,[10],inactive
same,outcome,[11],inactive
same,outcome,[12],inactive
same,outcome,[13],inactive
CCOCN(C(=O)CCl)c1c(C)cccc1CC,outcome,[1],inactive
same,outcome,[2],inactive
same,outcome,[3],inactive
same,outcome,[4],inactive
same,outcome,[5],inactive
same,AC50,[6],39 µM (active)
same,outcome,[8],inactive
same,outcome,[9],inactive
same,outcome,[10],inactive
same,outcome,[14],inactive
same,outcome,[15],inactive
same,outcome,[11],inactive
same,outcome,[12],inactive
same,outcome,[13],inactive
same,outcome,[16],inactive
CNC(=O)/C=C(\C)OP(=O)(OC)OC,outcome,[5],inactive
same,outcome,[17],inactive
same,outcome,[6],inactive
same,outcome,[7],inactive
same,outcome,[8],inactive
same,outcome,[9],inactive
same,outcome,[10],inactive
same,outcome,[14],inactive
same,outcome,[15],inactive
same,outcome,[11],inactive
same,outcome,[13],inactive
same,outcome,[16],inactive
C[C@H]1[C@H](c2ccc(Cl)cc2)SC(=O)N1C(=O)NC1CCCCC1,outcome,[18],inactive
same,outcome,[1],inactive
same,outcome,[3],inactive
same,outcome,[19],inactive
same,outcome,[5],inactive
same,outcome,[17],inactive
same,outcome,[6],inactive
same,outcome,[7],inactive
same,outcome,[8],inactive
same,outcome,[9],inactive
same,outcome,[10],inactive
same,outcome,[14],inactive
same,outcome,[15],inactive
same,outcome,[11],inactive
same,outcome,[12],inactive
same,outcome,[13],inactive
CCC(C)Nc1c([N+](=O)[O-])cc(C(C)(C)C)cc1[N+](=O)[O-] (stereo unspecified),outcome,[5],inactive
same,outcome,[17],inactive
same,outcome,[6],inactive
same,outcome,[7],inactive
same,outcome,[8],inactive
same,outcome,[9],inactive
same,outcome,[10],inactive
same,outcome,[14],inactive
same,outcome,[15],inactive
same,outcome,[11],inactive
same,outcome,[12],inactive
same,outcome,[13],inactive
N#CN,outcome,[5],inactive
same,outcome,[17],inactive
same,outcome,[6],inactive
same,outcome,[7],inactive
same,outcome,[8],inactive
same,outcome,[9],inactive
same,outcome,[10],inactive
same,outcome,[14],inactive
same,outcome,[15],inactive
same,outcome,[11],inactive
same,outcome,[12],inactive
same,outcome,[13],inactive
same,outcome,[16],inactive
O=[N+]([O-])/N=C1\NCCN1Cc1ccc(Cl)nc1,outcome,[5],inactive
same,outcome,[17],inactive
same,outcome,[6],inactive
same,outcome,[7],inactive
same,outcome,[8],inactive
same,outcome,[9],inactive
same,outcome,[10],inactive
same,outcome,[14],inactive
same,outcome,[15],inactive
same,outcome,[11],inactive
same,outcome,[12],inactive
same,outcome,[13],inactive
same,outcome,[16],inactive
C#CCN1C(=O)COc2cc(F)c(N3C(=O)C4=C(CCCC4)C3=O)cc21,outcome,[5],inactive
same,outcome,[17],inactive
same,outcome,[6],inactive
same,outcome,[7],inactive
same,outcome,[8],inactive
same,outcome,[9],inactive
same,outcome,[10],inactive
same,outcome,[14],inactive
same,outcome,[15],inactive
same,outcome,[11],inactive
same,outcome,[12],inactive
same,outcome,[13],inactive
same,outcome,[16],inactive
CNC(=O)Oc1ccccc1OC(C)C,outcome,[1],inactive
same,outcome,[3],inactive
same,outcome,[19],inactive
same,outcome,[4],inactive
same,outcome,[5],inactive
same,outcome,[17],inactive
same,outcome,[6],inactive
same,outcome,[8],inactive
same,outcome,[9],inactive
same,outcome,[10],inactive
same,outcome,[14],inactive
same,outcome,[11],inactive
same,outcome,[12],inactive
same,outcome,[13],inactive
same,outcome,[16],inactive
CNC(=O)Oc1cccc(N=CN(C)C)c1,outcome,[2],inactive
same,outcome,[3],inactive
same,outcome,[4],inactive
same,outcome,[5],inactive
same,outcome,[6],inactive
same,outcome,[7],inactive
same,outcome,[9],inactive
same,outcome,[10],inactive
same,outcome,[14],inactive
same,outcome,[15],inactive
same,outcome,[11],inactive
same,outcome,[12],inactive
CCN(CC)C(=O)SCc1ccc(Cl)cc1,outcome,[18],inactive
same,outcome,[1],inactive
same,outcome,[2],inactive
same,outcome,[3],inactive
same,outcome,[4],inactive
same,outcome,[5],inactive
same,outcome,[17],inactive
same,outcome,[6],inactive
same,outcome,[8],inactive
same,outcome,[9],inactive
same,outcome,[14],inactive
same,outcome,[15],inactive
same,outcome,[11],inactive
same,outcome,[12],inactive
same,outcome,[13],inactive
same,outcome,[16],inactive
CCOC1Oc2ccc(OS(C)(=O)=O)cc2C1(C)C (stereo unspecified),outcome,[5],inactive
same,outcome,[17],inactive
same,outcome,[6],inactive
same,outcome,[7],inactive
same,outcome,[8],inactive
same,outcome,[9],inactive
same,outcome,[10],inactive
same,outcome,[14],inactive
same,outcome,[15],inactive
same,outcome,[11],inactive
same,outcome,[12],inactive
same,outcome,[13],inactive
same,outcome,[16],inactive
same,outcome,[20],inactive
COC(=O)c1ccccc1S(=O)(=O)NC(=O)Nc1nc(C)nc(OC)n1,outcome,[18],inactive
same,outcome,[4],inactive
COC(=O)c1ccccc1S(=O)(=O)NC(=O)N(C)c1nc(C)nc(OC)n1,outcome,[2],inactive
same,outcome,[19],inactive
same,outcome,[4],inactive
O=C(O)COc1ccc(Cl)cc1Cl,outcome,[18],inactive
same,outcome,[2],inactive
same,outcome,[3],inactive
same,outcome,[19],inactive
same,AC50,[4],0.000116 µM (active)
same,outcome,[4],inactive
same,outcome,[5],inactive
same,outcome,[17],inactive
same,outcome,[6],inactive
same,outcome,[8],inactive
same,outcome,[9],inactive
same,outcome,[10],inactive
same,outcome,[14],inactive
same,outcome,[11],inactive
same,outcome,[12],inactive
same,outcome,[13],inactive
same,outcome,[16],inactive
